# Experimental data: article PMC6212790, “How bacterial xenogeneic silencer rok distinguishes foreign from self DNA in its resident genome”
# Whole data set: some 33,000 sequences, median “e-score” near -0.038, cut for the highest 2% near 0.33. The sample as a whole holds a higher share of the highest values than the screen did.
# Target: T1, GST-Rok-C97-191 (Bacillus subtilis subsp. subtilis str. …, UniProt O34857 97-191)
# T1 sequence: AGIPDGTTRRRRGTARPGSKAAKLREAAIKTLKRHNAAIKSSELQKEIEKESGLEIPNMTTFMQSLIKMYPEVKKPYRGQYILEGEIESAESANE
# Assay: protein binding microarray; Rok is a gene silencer of Bacillus subtilis; high values mean tight binding
# Conditions: protein: recombinant; tags: GST (pTH5325, pDEST15-Magic modified); dsDNA, one strand shown
# How it was run: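 Each has a 25-mer constant primer and a 35-mer variable part from a de Bruijn sequence of order 10, covering every non-palindromic 8-mer at least 32 times (palindromic 16). Preference for each 8-mer is given as a rank-based, unitless enrichment score (E-score). Its range runs from 0.5 (most favored) to −0.5 (most disfavored).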
row,Sequence,binding signal [E-score]
1,AATATTTA,0.311
2,CGTTTACC,-0.0458
3,ACTCTACC,-0.0607
4,AGAGGCAT,0.0046
5,AACTAGAG,0.0733
6,CTAGTTTC,0.422
7,ATATTTAC,0.375
8,CTACCCGC,-0.0513
9,TAGTAAAA,0.37
10,GGTACTAC,0.233
11,TCCTACCA,0.273
12,CCGTTTAA,-0.0736
13,ATATTATG,0.0424
14,ATGCTGAC,-0.0948
15,TAGTATAA,0.413
16,GATAGCAA,0.137
17,GGGTAAAA,0.206
18,CACTAATA,0.33
19,CGATCAAG,-0.0651
20,TCTACCCA,0.234
21,ATAATTCG,0.213
22,TAAGGCAA,0.0603
23,AATATATG,0.337
24,ATTCTACA,0.382
25,ATACTCTC,0.0157

row,Sequence,binding signal [E-score]
1,CACGAAGC,-0.104
2,ACCTAGTA,0.233
3,CCAGGTAG,0.0315
4,ATAGTGTA,0.346
5,GATATAGC,0.0553
6,CTTTGTCC,-0.101
7,GAAACTAA,0.313
8,ATAAACTG,0.199
9,GAGTGAAC,0.0307
10,AACCAGTA,0.278
11,AATAAAAT,0.33
12,CTTCTACA,0.273
13,CTGTAAAA,0.0478
14,AGGTAGTG,-0.0194
15,CTCTACGA,0.107
16,AATATAAT,0.23
17,AGTTACAA,0.163
18,CCAAATAC,0.137
19,GGTAGTTA,0.4
20,GGACTTTA,-0.19
21,ATAATACC,0.197
22,ATAGATAC,0.357
23,ACTAATTG,0.189
24,AATATAGG,0.0639
25,ATATCTTA,0.26

row,Sequence,binding signal [E-score]
1,GTTAATGA,0.082
2,AAGCTGAT,-0.0275
3,GAGAAAAA,0.0631
4,ATGAAAGC,-0.0998
5,TATATACA,0.402
6,ATATAGTA,0.438
7,GAGATGAA,-0.0161
8,AATCTATG,0.135
9,TATCTAGA,0.159
10,CACTACCA,0.0866
11,AGGTAGTC,0.0784
12,GTGAGATA,0.0844
13,ACTACCAA,0.257
14,CCTTATTA,0.0213
15,AAATAGTA,0.427
16,TAAAAATA,0.351
17,GAGCTCGA,0.0407
18,TATCAATA,0.331
19,CAGCAAGA,0.159
20,TAAGTGCA,0.0583
21,AACTACGA,0.283
22,ACGTGGGG,-0.173
23,TCTACTAA,0.342
24,AACAAATA,0.24
25,ACTAGATG,0.317

row,Sequence,binding signal [E-score]
1,TGTAGAAA,0.35
2,ATATATTC,0.374
3,CAAGAAAC,0.224
4,CGCCACCG,-0.0411
5,GAACGGGA,-0.108
6,CTAGTTGC,0.23
7,ACAAACTA,0.382
8,GACGTATA,0.174
9,AGTAGAAG,0.276
10,ATTGGTAA,0.258
11,ACAACCAC,-0.126
12,TAGTGGGA,0.119
13,CGATCGAA,0.239
14,AGTAGTGC,0.12
15,CAAATTAG,0.044
16,GACCATAA,0.0376
17,ACGCATTA,0.134
18,CAATATAA,0.295
19,GGCAGTTA,0.0872
20,CAATCTGC,0.0189
21,ATGGTAGG,0.278
22,ACTAAGGA,0.268
23,GACTACCA,0.141
24,CATATGGA,0.0214
25,TATATTAA,0.387

row,Sequence,binding signal [E-score]
1,TAAATCAA,0.178
2,ATATGGTG,0.159
3,CGCACTGC,0.0347
4,CGCAGAAG,-0.171
5,ATGGACGC,-0.141
6,AATAGTCA,0.186
7,ACTAGAAG,0.199
8,GCAAACAA,-0.173
9,AACTAGTA,0.47
10,CTATATTC,0.274
11,GGCTACTA,0.0153
12,CGGTAGAA,0.411
13,ATTATTAC,0.387
14,TCAGCCGA,-0.0187
15,AGTATATA,0.428
16,ATACCATC,0.0328
17,ATTATACA,0.333
18,GCTAACCA,-0.102
19,CTAGTATA,0.37
20,AAATTTTC,0.182
21,AATTATAT,0.398
22,GACTACAC,-0.000838
23,GAGTAGTA,0.305
24,CGTAGTAC,0.186
25,ATATGTAC,0.309

row,Sequence,binding signal [E-score]
1,CTATATGA,0.0756
2,CAAATATA,0.346
3,GTACCTAA,0.155
4,ATACCTAC,0.333
5,CAATTTAC,0.357
6,AAAATCTG,0.00361
7,ACATCAAA,0.02
8,ATAGCTAG,0.271
9,TAATAGTA,0.423
10,ATTTATAG,0.358
11,AGCTAATC,0.102
12,CTCAATAA,0.215
13,AGAGTAGA,0.143
14,AATTTGTA,0.346
15,AACAACTA,0.266
16,AACTATAA,0.309
17,CATAGAAA,0.105
18,ACTATTCT,0.217
19,ATCTAGGC,0.0159
20,GCCGTAAA,-0.0195
21,GAGGAAAA,-0.0709
22,ATAGTATG,0.316
23,AATTAGAA,0.202
24,GAATGGTC,-0.121
25,CGAGCAAG,-0.0658

row,Sequence,binding signal [E-score]
1,GGCGGTAC,-0.0765
2,CTAAACTA,0.386
3,ACGTAAGT,-0.0408
4,CTACAAAC,0.114
5,CAATCTAC,0.395
6,AAGTAGAC,0.021
7,GTGTTACA,0.168
8,CTGGGAAA,-0.136
9,GATATACC,0.153
10,AATTGGTC,-0.0353
11,GAGTTATA,0.213
12,CGAACTAC,0.373
13,AAACTAGT,0.445
14,GAAACTTC,0.204
15,AAATTTAG,0.242
16,ATCTGTAC,0.0594
17,AAGGAAGC,-0.125
18,ACTAAACC,-0.0801
19,ATAAACGG,0.19
20,AGTCTATC,-0.0937
21,CAAACTAA,0.374
22,CACAGGTA,-0.0357
23,GTCTACGA,-0.0769
